From the antibiotic and cytotoxicity screens of Wong et al. (2023)
In all, about 39,000 compounds went through this assay and about 500 (1.3%) were called active. The full list was thinned out, with actives kept by preference.

The compounds below were run on S. aureus RN4220 (assay: growth inhibition call (relative growth <= 0.2)). Settings: 50 µM.

SMILES	growth inhibition call
C[C@@H]1CN([C@@H](C)CO)C(=O)c2cc(NS(=O)(=O)c3ccccc3)ccc2O[C@H]1CN(C)S(=O)(=O)c1cccs1	inactive
O=C(C[C@H]1CC[C@H]2[C@@H](COC[C@@H](O)CN2C(=O)Nc2ccc(Cl)c(Cl)c2)O1)NCc1ccncc1	inactive
O=C(Nc1cc(C(F)(F)F)cc(C(F)(F)F)c1)Nc1cnn(-c2ccc([N+](=O)[O-])cc2)c1C(F)(F)F	inactive
CC(C)c1ccc(N2C=Nc3ccc(C(C)C)cc3C2)cc1	active
Cc1ccc(S(=O)(=O)Nc2ccc3c(c2)C(=O)N(C)[C@H]2CC[C@@H](CC(=O)NCCc4ccncc4)O[C@H]2CO3)cc1	inactive
O=C(CN1CCNCC1)c1ccc(F)cc1	inactive
C[C@@H]1CN([C@H](C)CO)C(=O)Cc2cc(NS(=O)(=O)c3cn(C)cn3)ccc2O[C@H]1CN(C)CC1CCCCC1	inactive
CO[C@@H](CN(C)C(=O)C1CCOCC1)[C@H](C)CN(C(=O)Nc1ccc(C(F)(F)F)cc1)[C@@H](C)CO	active
C[C@@H]1CN([C@H](C)CO)C(=O)c2cc(NS(=O)(=O)c3ccccc3)ccc2O[C@H]1CN(C)S(=O)(=O)c1ccc(F)cc1	inactive
Cc1noc(C)c1NC(=O)N(C)C[C@H]1Oc2ccc(NC(=O)NC(C)C)cc2CC(=O)N([C@H](C)CO)C[C@@H]1C	inactive
C[C@@H]1CCCCO[C@H](CN(C)C(=O)CCC(F)(F)F)[C@H](C)CN([C@H](C)CO)C(=O)c2cc(NS(=O)(=O)c3cccs3)ccc2O1	inactive
COc1ccc2c(c1)n(CCN)c(=O)n2C(=O)[C@@H]1C[C@H](C)CC[C@H]1C(C)C	active
C[C@@H]1CN([C@@H](C)CO)C(=O)c2cc(NC(=O)C3CCCCC3)ccc2O[C@@H](C)CCCCO[C@H]1CN(C)S(=O)(=O)c1ccc(Cl)cc1	inactive
CO[C@H]1CN(C)C(=O)c2ccc(NS(=O)(=O)c3ccccc3C)cc2OC[C@@H](C)N(S(C)(=O)=O)C[C@@H]1C	inactive
CC(C)NC(=O)N(C)C[C@H]1Oc2ccc(NC(=O)CCC(F)(F)F)cc2C(=O)N([C@H](C)CO)C[C@@H]1C	inactive
COc1ccc(NC(=O)N(C)C[C@@H]2OCCCC[C@H](C)Oc3ccc(NS(=O)(=O)c4ccc(Cl)cc4)cc3C(=O)N([C@H](C)CO)C[C@H]2C)cc1	inactive
C[C@H]1CN([C@@H](C)CO)C(=O)Cc2cc(NS(=O)(=O)c3cn(C)cn3)ccc2O[C@@H]1CN(C)C(=O)Nc1ccc2c(c1)OCO2	inactive
NC(=O)N1C(=O)[C@H]2[C@H](C1=O)[C@H]1C=C(c3ccc(CO)cc3)[C@@H]2[C@@H](C2CC2)N1Cc1cc2c(cc1Br)OCO2	inactive
C=C(NC(=O)C(=C)NC(=O)c1csc(C2=N[C@@H]3c4csc(n4)[C@@H]4NC(=O)c5csc(n5)[C@H](C(C)(O)[C@@H](C)O)NC(=O)[C@H]5CSC(=N5)/C(=C/C)NC(=O)[C@H]([C@@H](C)O)NC(=O)c5csc(n5)[C@]3(CC2)NC(=O)[C@@H](C)NC(=O)C(=C)NC(=O)[C@@H](C)NC(=O)[C@@H]([C@H](C)CC)N[C@H]2C=Cc3c([C@@H](C)O)cc(nc3[C@@H]2O)C(=O)O[C@H]4C)n1)C(N)=O (stereo partly specified)	inactive
C[C@@H]1CN([C@@H](C)CO)C(=O)c2c(c3ccccc3n2C)-c2ccccc2CO[C@H]1CN(C)Cc1ccc(F)cc1	inactive
COc1cc(NC(=O)CCN2CCC(OC(=O)Nc3ccccc3-c3ccccc3)CC2)c(Cl)cc1CNC[C@H](O)c1ccc(O)c2nc(O)ccc12	inactive
COc1ccccc1C#Cc1ccc2c(c1)O[C@@H](CN(C)C(C)=O)[C@H](C)CN([C@@H](C)CO)S2(=O)=O	inactive

SMILES	growth inhibition call
O=C(CN1CCOCC1)NCC[C@H]1CC[C@@H](NC(=O)c2ccccc2F)[C@H](CO)O1	inactive
CN(C)CCC=C1c2ccccc2CCc2ccccc21.Cl	inactive
CCCCN(CCCC)CCCOC(=O)c1ccc(N)cc1.O=S(=O)(O)O	inactive
COc1ccc(C(C)C(=O)c2ccc(O)cc2O)cc1 (stereo unspecified)	active
CCCC[C@@H](C)/C=C(C)/C=C(\C)C(=O)NC1=C[C@@](O)(/C=C/C=C/C=C/C(=O)NC2C(=O)CCC2=O)[C@@H]2O[C@@H]2C1=O	active
C[C@@H]1CN([C@@H](C)CO)C(=O)CCCn2cc(nn2)CO[C@@H]1CN(C)Cc1ccc(C(=O)Nc2ccccc2N)cc1	inactive
CN1CCC(=C2c3ccccc3Sc3ccccc32)CC1.O=C(O)C=CC(=O)O	inactive
O=C(OCc1ccccc1)c1cccnc1	inactive
COC(=O)[C@H]1c2cc3c(c(O)c2[C@@H](O[C@@H]2O[C@H](C)[C@H](OC)[C@](C)(OC)[C@@H]2OC)C[C@@]1(C)O)C(=O)c1c(O)cc2c(c1C3=O)O[C@H]1O[C@@]2(C)[C@@H](O)[C@H](N(C)C)[C@@H]1O	active
Cc1noc(C)c1S(=O)(=O)Nc1ccc2c(c1)C(=O)N([C@@H](C)CO)C[C@H](C)[C@H](CN(C)Cc1ccccc1)OCCCC[C@@H](C)O2	inactive
C[C@@H]1CN([C@@H](C)CO)C(=O)Cc2cc(NC(=O)Cn3cnnn3)ccc2O[C@H]1CN(C)S(=O)(=O)c1cccs1	inactive
C[C@H]1CN([C@@H](C)CO)C(=O)CCCn2nncc2CO[C@@H]1CN(C)S(=O)(=O)c1ccc(Oc2ccccc2)cc1	inactive
O=C(NO)c1cn(-c2cccc(C(=O)N3CCC4(CC3)C(=O)NCN4c3ccccc3)c2)nn1	active
C[C@@H](Oc1ccccc1Cl)c1nc2ccc(Cl)cc2[nH]1	active
Cc1cn([C@@H]2C[C@H](O)[C@@H](CO)O2)c(=O)[nH]c1=O	inactive
Cc1cc(OCCCS(C)(=O)=O)cc(C)c1-c1cccc(COc2ccc3c(c2)OC[C@H]3CC(=O)O)c1	active
CC(NCCCc1cccc(C(F)(F)F)c1)c1cccc2ccccc12.Cl (stereo unspecified)	active
C[C@@H]1CN([C@H](C)CO)C(=O)Cc2cc(NC(=O)Nc3ccc4c(c3)OCO4)ccc2O[C@H]1CN(C)C(=O)Nc1ccc(C(F)(F)F)cc1	inactive
CO[C@@H](CN(C)C(=O)Nc1ccc(C(F)(F)F)cc1)[C@H](C)CN(Cc1ccccc1Cl)[C@@H](C)CO	inactive
O=C([O-])C1=C(CSc2nnnn2CS(=O)(=O)[O-])CSC2C(NC(=O)C(O)c3ccccc3)C(=O)N12.[Na+].[Na+] (stereo unspecified)	active
CCCCc1cc(CCCC)n2nc(-c3ccccc3)cc2n1	inactive
C[C@@H]1CN([C@@H](C)CO)C(=O)c2cc(NC(=O)c3ccccc3)ccc2O[C@@H](C)CCCCO[C@@H]1CN(C)Cc1ccc(C(F)(F)F)cc1	inactive

SMILES	growth inhibition call
Nc1ncnc2c1ncn2[C@@H]1O[C@H](CO)[C@@H](O)[C@@H]1O	inactive
CC(C)NC(=O)NCC[C@H]1CC[C@H](NC(=O)CN(C)C)[C@@H](CO)O1	inactive
c1ccc2c(c1)ccc1cc3c(ccc4ccccc43)cc12	inactive
COc1cc(O)cc(OC)c1OC	inactive
C[C@H]1CN([C@@H](C)CO)C(=O)CCCn2nncc2CO[C@H]1CN(C)C(=O)Nc1ccc(C(C)(C)C)cc1	inactive
Cc1ccc(S(=O)(=O)N(C)C[C@@H]2Oc3ccc(NC(=O)NC(C)C)cc3CC(=O)N([C@H](C)CO)C[C@@H]2C)cc1	inactive
C[C@H]1CCCCO[C@H](CN(C)S(=O)(=O)c2ccc(Cl)cc2)[C@@H](C)CN([C@@H](C)CO)C(=O)c2cc(NC(=O)Nc3ccc4c(c3)OCO4)ccc2O1	inactive
C[C@@H]1CN([C@H](C)CO)C(=O)c2cc(NC(=O)Nc3ccc4c(c3)OCO4)ccc2O[C@@H](C)CCCCO[C@@H]1CN(C)C(=O)CCC(F)(F)F	inactive
Cc1noc(C)c1S(=O)(=O)Nc1ccc2c(c1)C(=O)N([C@H](C)CO)C[C@H](C)[C@H](CN(C)S(=O)(=O)c1c(C)noc1C)O2	inactive
C[C@H](CO)N1C[C@H](C)[C@H](CN(C)C(=O)Nc2cccc3ccccc23)Oc2c(NC(=O)Nc3ccc(C(F)(F)F)cc3)cccc2C1=O	inactive
C=CCNC(=O)[C@H]1[C@@H]2C(=O)O[C@@H](c3ccccc3)[C@@H](c3ccccc3)N2[C@@H](c2ccc(O)cc2)[C@]12C(=O)Nc1ccc(C#CC3=CCCCC3)cc12	inactive
Cc1noc(C)c1S(=O)(=O)N(C)C[C@@H]1Oc2ccc(NC(=O)NC(C)C)cc2CC(=O)N([C@@H](C)CO)C[C@@H]1C	inactive
C[C@@H]1CN([C@H](C)CO)C(=O)Cc2cc(NC(=O)CCCCCC(=O)Nc3ccccc3N)ccc2O[C@H]1CN(C)C(=O)Nc1ccc(F)cc1	inactive
C[C@H](CO)N1C[C@H](C)[C@H](CN(C)C(=O)Nc2cccc(C(F)(F)F)c2)OCc2cnnn2CCCC1=O	active
C[C@H](CO)N1C[C@H](C)[C@H](CN(C)Cc2ccncc2)Oc2ccc(NC(=O)Nc3ccc(C(F)(F)F)cc3)cc2C1=O	inactive
Cc1cc(C(=O)Nc2cccc3c2O[C@@H](CN(C)Cc2ccncc2)[C@@H](C)CN([C@@H](C)CO)C3=O)n(C)n1	inactive
C[C@H]1CN([C@@H](C)CO)C(=O)c2cccc(NC(=O)c3cnccn3)c2O[C@H]1CN(C)Cc1ccc(C(=O)O)cc1	inactive
CC1CC2C3CCC4=CC(=O)C=CC4(C)C3(Cl)C(O)CC2(C)C1(OC(=O)c1ccco1)C(=O)CCl (stereo unspecified)	inactive
COc1ccc(NC(=O)N(C)C[C@H]2Oc3ccc(NC(=O)Cn4cnnn4)cc3C(=O)N([C@H](C)CO)C[C@@H]2C)cc1	inactive
C[C@@H]1CN([C@H](C)CO)C(=O)c2cc(NS(=O)(=O)c3cn(C)cn3)ccc2O[C@@H](C)CCCCO[C@H]1CN(C)C(=O)Nc1ccc(C(F)(F)F)cc1	inactive
CNC1CCC(c2ccc(Cl)c(Cl)c2)c2ccccc21.Cl (stereo unspecified)	active
COc1ccc(C2=C(N)C(=O)NC2=O)cc1OC	inactive

SMILES	growth inhibition call
C[C@@H]1CN([C@@H](C)CO)S(=O)(=O)c2ccc(C#Cc3ccc(F)cc3)cc2O[C@@H]1CN(C)C(=O)CN(C)C	inactive
O=C1NCC(=O)N2[C@@H]1C[C@@H](C(=O)O)[C@H]2c1ccc(O)cc1	inactive
CN(C)c1cc(CN)ccn1	inactive
CON=C(C(=O)N[C@@H]1C(=O)N2C(C(=O)OCOC(=O)C(C)(C)C)=C(C=Cc3scnc3C)CS[C@H]12)c1csc(N)n1	active
COC(=O)c1c(CC[C@@H](CO)NC(=O)N[C@@H](Cc2ccccc2)Cn2cc(C3(O)CCCCC3)nn2)oc(C(C)=O)c1C(=O)OC	inactive
CCCNC(=O)N1C[C@]2(CCN(CC2)S(=O)(=O)c2ccccc2)c2c(n(c3cc(ccc23)OC)C)[C@@H]1CO	inactive
C[C@@H]1CN([C@@H](C)CO)C(=O)c2ccccc2-c2ccccc2CO[C@@H]1CN(C)Cc1ccccc1C(F)(F)F	inactive
Cl.Nc1ccn(C2OC(CO)C(O)C2(F)F)c(=O)n1 (stereo unspecified)	active
CCCN(C)C[C@@H]1OCCCC[C@@H](C)Oc2ccc(NS(=O)(=O)c3cn(C)cn3)cc2C(=O)N([C@@H](C)CO)C[C@@H]1C	inactive
Cc1noc(C)c1NC(=O)N(C)C[C@@H]1OCCCC[C@@H](C)Oc2ccc(NC(=O)C3CCCCC3)cc2C(=O)N([C@@H](C)CO)C[C@@H]1C	inactive
COc1ccc2c3c([nH]c2c1)[C@H](CO)N(C[C@]13CN(CC2CCCCC2)C1)C(=O)Nc1cccc(c1)F	active
C[C@H]1CN([C@@H](C)CO)C(=O)CCCn2nncc2CO[C@@H]1CN(C)C(=O)Nc1cccc(C(F)(F)F)c1	inactive
CC(C)c1onc(-c2c(Cl)cccc2Cl)c1COc1ccc(C=Cc2cccc(C(=O)O)c2)c(Cl)c1	inactive
CO[C@@H]1CN(C)C(=O)c2ccc(NC(=O)Nc3cccc(Cl)c3)cc2OC[C@@H](C)N(C(=O)Nc2c(C)noc2C)C[C@H]1C	inactive
Cc1cc(=O)n2nc(C(=O)O)nc2[nH]1	inactive
C[C@H](CO)N1C[C@H](C)[C@H](CN(C)S(C)(=O)=O)Oc2ncc(C#CCN(C)C)cc2C1=O	inactive
NCc1nnnn1-c1ccccc1	inactive
Nc1nnc(-c2ccc([N+](=O)[O-])o2)o1	active
C=CC1=C(C(=O)O)N2C(=O)C(NC(=O)C(=NOCC(=O)O)c3csc(N)n3)C2SC1 (stereo unspecified)	inactive
C[C@@H]1CN([C@H](C)CO)C(=O)c2c(c3ccccc3n2C)-c2ccccc2CO[C@@H]1CN(C)Cc1ccccc1	inactive
